# Data as given in PubChem BioAssay (EPA / NIEHS).
# Where “and” joins values, the source holds several entries; their conditions need not be identical. Identical values can stand only once. Results filed as inconclusive are left out. Calls of active or inactive are those of the source. Rule for the calls: active = hit-call score of the fitted dose curve at least 0.9, where 1 is the maximum; inconclusive = response in the unintended direction; inactive = score below 0.9.
# Key:
# [1] = target: rat Adrenergic, Alpha 1, Non-selective Receptor (Adra1), Adra1a (gene 29412) (UniProt P43140); assay: NVS_GPCR_rAdra1_NonSelective: NovaScreen (NVS) G Protein-Coupled Receptor Assay for rat Adrenergic, Alpha 1, Non-selective Receptor (Adra1) (AID 2283289)
# rat Adrenergic, Alpha 1, Non-selective Receptor (Adra1), Adra1a (gene 29412), sequence (P43140 whole entry, looked up): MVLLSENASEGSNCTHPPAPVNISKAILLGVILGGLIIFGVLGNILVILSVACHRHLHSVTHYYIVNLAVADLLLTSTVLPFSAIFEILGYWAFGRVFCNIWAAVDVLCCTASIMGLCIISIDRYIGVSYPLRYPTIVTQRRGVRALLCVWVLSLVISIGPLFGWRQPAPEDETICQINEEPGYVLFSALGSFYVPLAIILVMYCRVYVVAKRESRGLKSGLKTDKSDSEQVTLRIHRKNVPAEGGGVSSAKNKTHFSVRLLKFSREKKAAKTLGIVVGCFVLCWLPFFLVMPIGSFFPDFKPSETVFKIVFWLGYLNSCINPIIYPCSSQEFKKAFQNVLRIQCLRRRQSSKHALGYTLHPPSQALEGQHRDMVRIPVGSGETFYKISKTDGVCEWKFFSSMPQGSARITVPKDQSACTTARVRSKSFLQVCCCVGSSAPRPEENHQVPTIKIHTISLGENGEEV
# Procedure, shortened: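 Chemicals first screened in duplicate at 25 uM, then actives tested in concentration series up to 50 uM. Binding measured as displacement of radioligand from rat forebrain membrane receptors, 1 h, filtration with scintillation readout; DMSO baseline.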
# [2] = target: human Opioid Receptor Mu (Opiate Mu), OPRM1 (gene 4988) (UniProt P35372); assay: NVS_GPCR_hOpiate_mu: NovaScreen (NVS) G Protein-Coupled Receptor Assay for human Opioid Receptor Mu (Opiate Mu) (AID 2283290);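 note: hits lower bound tracer signal versus DMSO meaning displacement of the ligand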
# human Opioid Receptor Mu (Opiate Mu), OPRM1 (gene 4988), sequence (P35372 whole entry, looked up): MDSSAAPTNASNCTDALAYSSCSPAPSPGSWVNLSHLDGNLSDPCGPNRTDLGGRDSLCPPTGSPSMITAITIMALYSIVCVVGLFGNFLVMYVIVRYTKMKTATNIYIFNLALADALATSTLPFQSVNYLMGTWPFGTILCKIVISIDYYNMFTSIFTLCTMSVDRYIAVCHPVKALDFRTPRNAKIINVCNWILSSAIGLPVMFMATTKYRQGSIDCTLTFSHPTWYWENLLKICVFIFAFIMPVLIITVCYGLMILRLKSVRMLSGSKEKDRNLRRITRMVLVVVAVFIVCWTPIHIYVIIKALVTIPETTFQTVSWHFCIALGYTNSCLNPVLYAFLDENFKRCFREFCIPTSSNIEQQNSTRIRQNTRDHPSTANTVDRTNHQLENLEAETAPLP
# Procedure, shortened: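 Cell-free radioligand binding to membranes from CHO cells expressing the receptor; bound tracer measured by filter-based scintillation counting 2.5 hours after dosing. Loss of signal versus DMSO baseline reflects displacement; primary screen at 25 uM in duplicate, actives followed up in concentration series.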
# [3] = target: mouse Cholecystokinin, CCK2 Receptor (CCKB), Cckbr (gene 12426) (UniProt P56481); assay: NVS_GPCR_mCKKBCentral: NovaScreen (NVS) G Protein-Coupled Receptor Assay for mouse Cholecystokinin, CCK2 Receptor (CCKB) (AID 2283293)
# mouse Cholecystokinin, CCK2 Receptor (CCKB), Cckbr (gene 12426), sequence (P56481 whole entry, looked up): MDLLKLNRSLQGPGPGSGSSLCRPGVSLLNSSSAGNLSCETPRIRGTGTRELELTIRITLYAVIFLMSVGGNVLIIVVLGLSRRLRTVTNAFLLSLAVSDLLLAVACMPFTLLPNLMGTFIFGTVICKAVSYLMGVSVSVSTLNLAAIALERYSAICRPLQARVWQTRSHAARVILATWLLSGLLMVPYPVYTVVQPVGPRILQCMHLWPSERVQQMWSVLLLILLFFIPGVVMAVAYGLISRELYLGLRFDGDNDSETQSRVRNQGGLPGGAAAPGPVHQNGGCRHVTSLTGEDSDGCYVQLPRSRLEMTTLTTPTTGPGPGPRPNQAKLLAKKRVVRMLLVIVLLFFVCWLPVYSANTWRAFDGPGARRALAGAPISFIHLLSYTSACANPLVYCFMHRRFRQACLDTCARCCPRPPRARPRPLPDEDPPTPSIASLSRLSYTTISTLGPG
# Procedure, shortened: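 Mouse forebrain membrane preparation incubated 2 h with chemical and radioligand; bound radioactivity counted after filtration. Single-concentration duplicate screen at 25 uM, then concentration series to 50 uM max for hits, DMSO as baseline.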
# [4] = target: guinea pig Serotonin, 5-Hydroxytryptamine Receptor 4 (5HT4), HTR4 (gene 100135548) (UniProt O70528); assay: NVS_GPCR_g5HT4: NovaScreen (NVS) G Protein-Coupled Receptor Assay for guinea pig Serotonin, 5-Hydroxytryptamine Receptor 4 (5HT4) (AID 2283294)
# guinea pig Serotonin, 5-Hydroxytryptamine Receptor 4 (5HT4), HTR4 (gene 100135548), sequence (O70528 whole entry, looked up): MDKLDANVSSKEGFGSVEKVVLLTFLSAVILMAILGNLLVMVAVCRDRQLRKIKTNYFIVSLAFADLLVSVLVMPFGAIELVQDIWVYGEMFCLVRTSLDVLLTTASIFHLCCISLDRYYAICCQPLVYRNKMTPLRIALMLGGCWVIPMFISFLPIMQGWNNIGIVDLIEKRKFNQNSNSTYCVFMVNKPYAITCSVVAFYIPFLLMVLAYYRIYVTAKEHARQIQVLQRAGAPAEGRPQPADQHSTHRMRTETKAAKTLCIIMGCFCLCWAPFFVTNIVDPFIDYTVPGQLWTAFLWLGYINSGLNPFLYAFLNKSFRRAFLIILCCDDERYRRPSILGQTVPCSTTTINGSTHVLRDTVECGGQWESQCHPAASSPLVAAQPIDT
# Procedure, shortened: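 Compounds first screened in duplicate at 25 uM, actives followed up in concentration series. Binding measured as displacement of specific radioligand from guinea pig striatal membranes, 1 h, filter-based scintillation read-out versus DMSO baseline.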
# [5] = target: mouse Cholecystokinin, CCK1 Receptor (CCKA), Cckar (gene 12425) (UniProt O08786); assay: NVS_GPCR_mCCKAPeripheral: NovaScreen (NVS) G Protein-Coupled Receptor Assay for mouse Cholecystokinin, CCK1 Receptor (CCKA) (AID 2283285)
# mouse Cholecystokinin, CCK1 Receptor (CCKA), Cckar (gene 12425), sequence (O08786 whole entry, looked up): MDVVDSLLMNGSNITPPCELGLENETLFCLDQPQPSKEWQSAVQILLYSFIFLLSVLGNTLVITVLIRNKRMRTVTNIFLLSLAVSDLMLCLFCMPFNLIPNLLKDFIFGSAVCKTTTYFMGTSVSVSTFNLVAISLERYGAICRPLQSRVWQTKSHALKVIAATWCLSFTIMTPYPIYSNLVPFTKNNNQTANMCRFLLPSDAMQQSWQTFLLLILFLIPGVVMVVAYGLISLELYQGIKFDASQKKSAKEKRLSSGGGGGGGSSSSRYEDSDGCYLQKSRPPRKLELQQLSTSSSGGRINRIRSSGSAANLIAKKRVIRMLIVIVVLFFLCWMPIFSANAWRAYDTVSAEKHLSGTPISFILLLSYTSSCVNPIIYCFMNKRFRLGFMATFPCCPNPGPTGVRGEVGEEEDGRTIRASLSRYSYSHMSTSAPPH
# Protocol: (§1) NVS_GPCR_mCCKAPeripheral is a biochemical, single-readout assay that uses extracted gene-proteins from Mouse pancreatic membranes in a tissue-based cell-free assay. Measurements were taken 2 hours after chemical dosing in a 96-well plate.NVS_GPCR_mCCKAPeripheral is one of one assay component(s) measured or calculated from the NVS_GPCR_mCCKAPeripheral assay. It is designed to make measurements of radioligand binding, a form of binding reporter, as detected with scintillation counting signals by Filter-based radiodetection technology.Data from the assay component NVS_GPCR_mCCKAPeripheral was analyzed into 1 assay endpoint. This assay endpoint, NVS_GPCR_mCCKAPeripheral, was analyzed in the positive analysis fitting direction relative to DMSO as the negative control and baseline of activity. Using a type of binding reporter, loss-of-signal activity can be used to understand changes in the binding as they relate to the gene Cckar. Furthermore, this assay endpoint can be referred to as a primary readout, because the performed assay has only produced 1 assay endpoint. To generalize the intended target to other relatable targets, this assay endpoint is annotated to the gpcr intended target family, where the subfamily is rhodopsin-like receptor.
# Binding assays used specific radioligands (tritiated, iodinated) with non-radioactive competitive displacement ligands in agonist or antagonist protocols (as indicated) and various reference compounds and inhibitors to titrate specific binding to receptors and transporters. Most enzyme assays (CYPs, kinases, phosphatases, proteases, HDACs) used recombinant protein and specific substrates (fluorescence mostly, some colorimetric and radioactive) and inhibitors, followed by a biochemical separation of substrate and product. All assays for the biochemical HTS were initially run in duplicate at a single concentration (10 uM for CYP450 assays and 25 uM for all others). […]
# [6] = system: 5-hydroxytryptamine receptor 2C (pig); assay: NVS_GPCR_p5HT2C: NovaScreen (NVS) G Protein-Coupled Receptor Assay for pig Serotonin, 5-Hydroxytryptamine Receptor 2C (5HT2C) (AID 2283288)
# Procedure, shortened: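 Radioligand displacement on membranes from pig choroid plexus, detected by filter scintillation counting after 1 h. Tested first at a single 25 uM in duplicate, then in concentration-response for actives; DMSO served as baseline.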
# [7] = system: guinea pig Atrionatriuretic Peptide Receptor A (ANPA), gene 100135578; assay: NVS_GPCR_gANPA: NovaScreen (NVS) G Protein-Coupled Receptor Assay for guinea pig Atrionatriuretic Peptide Receptor A (ANPA) (AID 2283291)
# Protocol: NVS_GPCR_gANPA is a biochemical, single-readout assay that uses extracted gene-proteins from Guinea pig cerebellar membranes in a tissue-based cell-free assay. Measurements were taken 1 hour after chemical dosing in a 96-well plate.NVS_GPCR_gANPA is one of one assay component(s) measured or calculated from the NVS_GPCR_gANPA assay. It is designed to make measurements of radioligand binding, a form of binding reporter, as detected with scintillation counting signals by Filter-based radiodetection technology.Data from the assay component NVS_GPCR_gANPA was analyzed into 1 assay endpoint. This assay endpoint, NVS_GPCR_gANPA, was analyzed in the positive analysis fitting direction relative to DMSO as the negative control and baseline of activity. Using a type of binding reporter, loss-of-signal activity can be used to understand changes in the binding as they relate to the gene Nppa. Furthermore, this assay endpoint can be referred to as a primary readout, because the performed assay has only produced 1 assay endpoint. To generalize the intended target to other relatable targets, this assay endpoint is annotated to the lyase intended target family, where the subfamily is guanylyl cyclase. […]
# [8] = target: guinea pig Bradykinin Receptor B2 (BK2), BDKRB2 (gene 100135486) (UniProt O70526); assay: NVS_GPCR_gBK2: NovaScreen (NVS) G Protein-Coupled Receptor Assay for guinea pig Bradykinin Receptor B2 (BK2) (AID 2283292)
# guinea pig Bradykinin Receptor B2 (BK2), BDKRB2 (gene 100135486), sequence (O70526 whole entry, looked up): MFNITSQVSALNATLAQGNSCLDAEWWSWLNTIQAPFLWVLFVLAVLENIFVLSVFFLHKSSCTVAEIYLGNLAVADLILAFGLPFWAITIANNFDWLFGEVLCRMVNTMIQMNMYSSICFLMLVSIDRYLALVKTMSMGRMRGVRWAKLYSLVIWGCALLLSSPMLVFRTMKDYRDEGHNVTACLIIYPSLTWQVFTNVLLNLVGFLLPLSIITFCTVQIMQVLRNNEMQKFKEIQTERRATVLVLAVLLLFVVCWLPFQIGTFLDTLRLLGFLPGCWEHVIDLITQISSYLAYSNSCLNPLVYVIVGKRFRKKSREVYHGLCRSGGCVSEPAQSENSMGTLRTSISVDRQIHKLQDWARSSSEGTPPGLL
# Procedure, shortened: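 Guinea pig ileum membrane preparation incubated 1 h with radioligand and test chemical; bound counts measured after filtration. Primary duplicate screening at 25 uM, then singleton concentration series with a 50 uM top dose; DMSO as baseline.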
# [9] = system: rabbit Platelet Activating Factor Receptor (PAF), gene 100354046; assay: NVS_GPCR_rabPAF: NovaScreen (NVS) G Protein-Coupled Receptor Assay for rabbit Platelet Activating Factor Receptor (PAF) (AID 2283287)
# Protocol: as §1, with “NVS_GPCR_rabPAF” for “NVS_GPCR_mCCKAPeripheral”, “Rabbit platelets” for “Mouse pancreatic membranes”, “1 hour” for “2 hours”, “48-well plate.NVS_GPCR_rabPAF” for “96-well plate.NVS_GPCR_mCCKAPeripheral”, “NVS_GPCR_rabPAF,” for “NVS_GPCR_mCCKAPeripheral,”, “PTAFR.” for “Cckar.”
# Binding assays used specific radioligands (tritiated, iodinated) with non-radioactive competitive displacement ligands in agonist or antagonist protocols (as indicated) and various reference compounds and inhibitors to titrate specific binding to receptors and transporters. Most enzyme assays (CYPs, kinases, phosphatases, proteases, HDACs) used recombinant protein and specific substrates (fluorescence mostly, some colorimetric and radioactive) and inhibitors, followed by a biochemical separation of substrate and product. All assays for the biochemical HTS were initially run in duplicate at a single concentration (10 uM for CYP450 assays and 25 uM for all others). […] Each assay was run with positive and negative controls, and concurrent controls on every plate. The follow-up (secondary) screen tested active chemical-pairs in concentration series, as well as a few additional assays not tested in the primary screen, some selected negative inactives, and several cases re-run in the concentration series for confirmatory purposes.
# [10] = target: rat Serotonin, 5-Hydroxytryptamine Receptor 1 (5HT1), Non-Selective Binding, Htr1a (gene 24473) (UniProt P19327); assay: NVS_GPCR_r5HT1_NonSelective: NovaScreen (NVS) G Protein-Coupled Receptor Assay for rat Serotonin, 5-Hydroxytryptamine Receptor 1 (5HT1), Non-Selective Binding (AID 2283286)
# rat Serotonin, 5-Hydroxytryptamine Receptor 1 (5HT1), Non-Selective Binding, Htr1a (gene 24473), sequence (P19327 whole entry, looked up): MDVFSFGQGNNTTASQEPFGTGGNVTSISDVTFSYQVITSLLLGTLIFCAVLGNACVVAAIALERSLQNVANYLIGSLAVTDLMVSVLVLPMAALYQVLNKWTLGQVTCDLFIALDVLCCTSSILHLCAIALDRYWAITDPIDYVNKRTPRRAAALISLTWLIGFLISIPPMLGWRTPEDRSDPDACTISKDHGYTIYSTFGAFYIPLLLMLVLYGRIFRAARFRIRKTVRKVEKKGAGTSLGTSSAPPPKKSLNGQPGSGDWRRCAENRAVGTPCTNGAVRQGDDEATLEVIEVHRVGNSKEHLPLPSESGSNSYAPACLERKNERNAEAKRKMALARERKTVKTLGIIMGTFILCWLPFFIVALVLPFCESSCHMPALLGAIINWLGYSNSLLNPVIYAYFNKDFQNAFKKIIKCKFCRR
# Procedure, shortened: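 Binding of a radioligand to rat cortex membranes is read by filtration and scintillation counting after 1 h. Compounds were screened at 25 uM in duplicate. Actives were then titrated to a top of 50 uM. DMSO is the baseline.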
structure (smiles),measurement,setting,value
COc1ccc(C(c2ccc(OC)cc2)C(Cl)(Cl)Cl)cc1,outcome,[1],inactive
same,outcome,[2],inactive
C#CCOS(=O)OC1CCCCC1Oc1ccc(C(C)(C)C)cc1 (centres undefined),outcome,[3],inactive
CC1COC(Cn2cncn2)(c2ccc(Oc3ccc(Cl)cc3)cc2Cl)O1 (centres undefined),AC50,[2],1.88 µM (active)
same,outcome,[4],inactive
C=CCC1=C(C)C(OC(=O)C2C(C=C(C)C)C2(C)C)CC1=O (centres undefined),AC50,[5],25 µM (active) [middle of 4 runs]
same,outcome,[6],inactive
same,outcome,[2],inactive
COC(=O)C=C(C)OP(=O)(OC)OC,outcome,[7],inactive
CCCN(CCC)c1c([N+](=O)[O-])cc(S(N)(=O)=O)cc1[N+](=O)[O-],outcome,[8],inactive
O=C(Nc1ccccc1)Nc1ccnc(Cl)c1,AC50,[2],6.97 µM (active)
same,AC50,[4],9.9 µM (active)
COC(=O)N(OC)c1ccccc1COc1ccn(-c2ccc(Cl)cc2)n1,AC50,[2],0.879 µM (active)
CCCCOC(=O)c1ccccc1C(=O)OCCCC,outcome,[1],inactive
CO/C=C(/C(=O)OC)c1ccccc1Oc1cc(Oc2ccccc2C#N)ncn1,outcome,[5],inactive
same,AC50,[9],13.9 µM (active) and 15.7 µM (active)
same,outcome,[2],inactive
same,outcome,[8],inactive
same,outcome,[4],inactive
CCCCNC(=O)OCC#CI,outcome,[10],inactive
same,AC50,[2],9.57 µM (active) and 6.68 µM (active)
same,AC50,[4],13.7 µM (active) and 25 µM (active)
CCCC1COC(Cn2cncn2)(c2ccc(Cl)cc2Cl)O1 (centres undefined),AC50,[9],14.4 µM (active)
same,AC50,[2],8.68 µM (active)
Cc1c(F)c(F)c(COC(=O)C2C(/C=C(\Cl)C(F)(F)F)C2(C)C)c(F)c1F (centres undefined),outcome,[1],inactive
CNC(=S)S,outcome,[9],inactive
same,outcome,[2],inactive
CN(C)C(=S)SSC(=S)N(C)C,outcome,[10],inactive
same,AC50,[2],5.29 µM (active)
O=C(O)c1nc(Cl)ccc1Cl,outcome,[8],inactive
CCc1nn(C)c(C(=O)NCc2ccc(C(C)(C)C)cc2)c1Cl,outcome,[9],inactive
CC(C)Oc1cc(-n2nc(C(C)(C)C)oc2=O)c(Cl)cc1Cl,AC50,[9],9.82 µM (active)
CCOP(=S)(OCC)SCn1c(=O)oc2cc(Cl)ccc21,AC50,[2],19.2 µM (active)
COC(=O)C(C)Oc1ccc(Oc2ccc(Cl)cc2Cl)cc1 (centres undefined),outcome,[9],inactive
CON(C)C(=O)Nc1ccc(Cl)c(Cl)c1,AC50,[6],25 µM (active)
same,AC50,[4],12.4 µM (active)
Fc1ccc(Oc2ccnc3cc(Cl)cc(Cl)c23)cc1,outcome,[9],inactive
same,outcome,[7],inactive
CS/C(C)=N/OC(=O)N(C)SN(C)C(=O)O/N=C(\C)SC,outcome,[2],inactive
CCCCC(CC)COC(=O)c1ccccc1C(=O)OCC(CC)CCCC (centres undefined),outcome,[9],inactive
Oc1ccccc1-c1ccccc1,outcome,[4],inactive
N#CC(CCc1ccc(Cl)cc1)(Cn1cncn1)c1ccccc1 (centres undefined),outcome,[2],inactive
C=CCC1=C(C)[C@@H](OC(=O)[C@@H]2[C@@H](C=C(C)C)C2(C)C)CC1=O,AC50,[5],19.9 µM (active)
same,AC50,[9],25 µM (active)
